Where “and” joins values, the source holds several entries; their conditions need not be identical. Equal values may be shown once. About 83,000 compounds went through this panel and 20% of them were active in at least one assay; those are over-represented in the sample as a whole.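 Method: cells in 96-well plates; compound added at one concentration; 48 h incubation; percent growth measured; values under 10 scored active.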 Calls of active or inactive are those of the source.
Assays:
Assay in all cases: NCI-60 one-dose screen, 48 h (100 = growth as untreated, 0 = no growth, -100 = all killed)
Details in all cases: 10 µM
NCI-H23 lung = tested on: NCI-H23 lung
NCI-H322M lung = tested on: NCI-H322M lung
HOP-62 NSCLC = tested on: HOP-62 NSCLC
NCI-H460 lung = tested on: NCI-H460 lung
HOP-92 NSCLC = tested on: HOP-92 NSCLC
NCI-H522 lung = tested on: NCI-H522 lung
A549/ATCC NSCLC = tested on: A549/ATCC NSCLC
786-0 renal = tested on: 786-0 renal
COLO 205 colon = tested on: COLO 205 colon
DU-145 prostate = tested on: DU-145 prostate
K-562 leukemia = tested on: K-562 leukemia
MALME-3M melanoma = tested on: MALME-3M melanoma
MDA-MB-231 breast = tested on: MDA-MB-231 breast
RXF 393 renal = tested on: RXF 393 renal
SF-268 CNS = tested on: SF-268 CNS
SF-539 CNS = tested on: SF-539 CNS
UACC-257 melanoma = tested on: UACC-257 melanoma
M14 melanoma = tested on: M14 melanoma
NCI-H226 lung = tested on: NCI-H226 lung
SF-295 CNS = tested on: SF-295 CNS

Measured: growth

Oc1c(Cl)cc(Cl)c2ccccc12.[Cu+2]
inactive: NCI-H23 lung 91.4% | NCI-H322M lung 92.1% | HOP-62 NSCLC 108% | NCI-H460 lung 99.4% | HOP-92 NSCLC 104% | NCI-H522 lung 71.2% | A549/ATCC NSCLC 111% | 786-0 renal 116% | COLO 205 colon 102% | DU-145 prostate 106% | K-562 leukemia 69% | MALME-3M melanoma 96.3% | MDA-MB-231 breast 81.4% | RXF 393 renal 103% | SF-268 CNS 109% | SF-539 CNS 108% | UACC-257 melanoma 113% | M14 melanoma 97.9%

CC(C)C1(NC(=O)C2CC3c4cccc5[nH]cc(c45)CC3N(C)C2)OC2(O)C3CCCN3C(=O)C(Cc3ccccc3)N2C1=O (configuration not stated)
inactive: NCI-H23 lung 99.4% | NCI-H226 lung 103% | NCI-H322M lung 118% | HOP-62 NSCLC 110% | NCI-H460 lung 109% | NCI-H522 lung 82.1% | A549/ATCC NSCLC 107% | 786-0 renal 96.3% | DU-145 prostate 104% | K-562 leukemia 69.8% | MALME-3M melanoma 98.8% | MDA-MB-231 breast 86.9% | RXF 393 renal 96.6% | SF-268 CNS 93.1% | SF-295 CNS 106% | SF-539 CNS 98.8% | UACC-257 melanoma 93.7% | M14 melanoma 103%

CC(C)c1cc([N+](=O)[O-])cc([N+](=O)[O-])c1O
inactive: NCI-H23 lung 102% | NCI-H322M lung 112% | HOP-62 NSCLC 98.5% | NCI-H460 lung 105% | HOP-92 NSCLC 75.1% | NCI-H522 lung 103% | A549/ATCC NSCLC 103% | 786-0 renal 101% | COLO 205 colon 105% | DU-145 prostate 110% | K-562 leukemia 119% | MALME-3M melanoma 137% | MDA-MB-231 breast 99.7% | RXF 393 renal 102% | SF-268 CNS 102% | SF-295 CNS 99% | SF-539 CNS 101% | UACC-257 melanoma 115% | M14 melanoma 99.7%

COc1ccc2c(ccc3oc([N+](=O)[O-])cc32)c1
inactive: HOP-92 NSCLC 10.8%
active: NCI-H23 lung -9.56% | NCI-H322M lung -10.7% | HOP-62 NSCLC -4.6% | NCI-H460 lung -3.44% | NCI-H522 lung -52% | A549/ATCC NSCLC 0.82% | 786-0 renal -2.34% | COLO 205 colon -76.3% | DU-145 prostate 0.495% | K-562 leukemia 0.428% | MALME-3M melanoma -55% | MDA-MB-231 breast -20.3% | RXF 393 renal -64.3% | SF-268 CNS -6.08% | SF-295 CNS -0.437% | SF-539 CNS -18.7% | UACC-257 melanoma -56.9% | M14 melanoma -40.2%

COc1cc(/C=C/[N+](=O)[O-])cc(Br)c1OC
inactive: NCI-H322M lung 99.5% | HOP-62 NSCLC 59.5% | HOP-92 NSCLC 72.6% | A549/ATCC NSCLC 57.2% | COLO 205 colon 17.5% | DU-145 prostate 66.5% | MALME-3M melanoma 98.1% | SF-268 CNS 32% | SF-295 CNS 78.3% | SF-539 CNS 28.5%
active: NCI-H23 lung -67.9% | NCI-H226 lung -18.3% | NCI-H522 lung -71.5% | 786-0 renal -56.7% | K-562 leukemia 4.74% | MDA-MB-231 breast 7.14% | RXF 393 renal -80.5% | UACC-257 melanoma -13.2% | M14 melanoma -72.1%

C=C1C(=O)O[C@@H]2C[C@@H](C)[C@@H]3C=CC(=O)[C@@]3(C)[C@@H](O)[C@H]12
active: NCI-H23 lung -36.3% | NCI-H226 lung -38.6% | NCI-H322M lung -24.7% | HOP-62 NSCLC -44.6% | NCI-H460 lung -26.4% | NCI-H522 lung -81.2% | A549/ATCC NSCLC -3.45% | 786-0 renal -71.6% | COLO 205 colon -95% | DU-145 prostate -100% | K-562 leukemia -56.9% | MALME-3M melanoma -76.6% | MDA-MB-231 breast -63.2% | RXF 393 renal 1.51% | SF-268 CNS -45% | SF-295 CNS -35.8% | SF-539 CNS -73.3% | UACC-257 melanoma 1.25% | M14 melanoma -64.8%

COc1ccc(/C=C(\C)[N+](=O)[O-])cc1OC
active: HOP-92 NSCLC -9.49% | NCI-H522 lung -69.4% | 786-0 renal -44.2% | COLO 205 colon -80.5% | K-562 leukemia -9.93% | MALME-3M melanoma -72.2% | UACC-257 melanoma -80.4% | M14 melanoma -41.9%
inactive: NCI-H23 lung 64.7% | NCI-H226 lung 68.9% | NCI-H322M lung 64.9% | HOP-62 NSCLC 63% | A549/ATCC NSCLC 36.3% | DU-145 prostate 18.6% | MDA-MB-231 breast 77.9% | SF-268 CNS 12% | SF-295 CNS 69% | SF-539 CNS 62.8%

COC(=O)C1C(O)C(C)C(O)C(C)/C=C\C=C(C)C(=O)Nc2c(C)c(OC(C)=O)c3c(c2O)C(=O)C(C)=C2OCOC(=C23)C(C)=CC(C)(O)C(O)C(C)C1O (configuration not stated)
inactive: NCI-H23 lung 97.6% | NCI-H226 lung 99.2% | NCI-H322M lung 106% | HOP-62 NSCLC 96.8% | NCI-H460 lung 111% | NCI-H522 lung 59.1% | A549/ATCC NSCLC 98.5% | 786-0 renal 107% | DU-145 prostate 92.2% | K-562 leukemia 106% | MALME-3M melanoma 97.9% | MDA-MB-231 breast 88.6% | RXF 393 renal 98.6% | SF-268 CNS 92.2% | SF-295 CNS 103% | SF-539 CNS 100% | UACC-257 melanoma 93.1% | M14 melanoma 118%

CC1CCC2(OC1)OC1C(O)C3C4CCC5CC(OC6OC(CO)C(OC7OC(CO)C(O)C(OC8OCC(O)C(O)C8O)C7OC7OC(CO)C(O)C(OC8OC(CO)C(O)C(O)C8O)C7O)C(O)C6O)C(O)CC5(C)C4CCC3(C)C1C2C (configuration not stated)
inactive: NCI-H322M lung 13.2% | COLO 205 colon 22.7% | MALME-3M melanoma 14.8% | M14 melanoma 62.9%
active: NCI-H23 lung -51.5% | HOP-62 NSCLC -95.3% | NCI-H460 lung 5.81% | HOP-92 NSCLC -3.92% | NCI-H522 lung -71.4% | A549/ATCC NSCLC -40.2% | 786-0 renal -92% | DU-145 prostate -100% | K-562 leukemia -100% | MDA-MB-231 breast -70.2% | RXF 393 renal -71.6% | SF-268 CNS -39.7% | SF-295 CNS -77.9% | SF-539 CNS -53.3% | UACC-257 melanoma -85.7%

COC12C(COC(N)=O)C3=C(C(=O)C(C)=C(N)C3=O)N1CC1C2N1C (configuration not stated)
inactive: NCI-H322M lung 30% | HOP-62 NSCLC 32.3% | NCI-H522 lung 17.7% | A549/ATCC NSCLC 47.5% | 786-0 renal 31.1% | COLO 205 colon 46.2% | K-562 leukemia 50.1% | MALME-3M melanoma 31.4% | MDA-MB-231 breast 93.9% | RXF 393 renal 46% | SF-268 CNS 45.8% | SF-295 CNS 17.3% | SF-539 CNS 19.8% | UACC-257 melanoma 16.6% | M14 melanoma 28.4%
active: NCI-H23 lung 6.66% | NCI-H460 lung -6.38% | HOP-92 NSCLC -0.595% | DU-145 prostate -3.38%

COc1cc2c(c(OC)c1OC)-c1ccc(O)c(=O)cc1[C@@H](NC(C)=O)CC2
inactive: NCI-H23 lung 65.1% | NCI-H226 lung 68.9% | NCI-H322M lung 57.5% | HOP-62 NSCLC 28.9% | NCI-H460 lung 24.6% | A549/ATCC NSCLC 31.9% | 786-0 renal 68.9% | COLO 205 colon 72.6% | DU-145 prostate 61.5% | K-562 leukemia 46.8% | MALME-3M melanoma 79.8% | MDA-MB-231 breast 72.2% | RXF 393 renal 59.7% | SF-268 CNS 47.5% | SF-539 CNS 51.5% | UACC-257 melanoma 75.7% | M14 melanoma 52.7%

CS(=N)(=O)CCC(N)C(=O)O (configuration not stated)
inactive: NCI-H23 lung 95.2% | NCI-H322M lung 108% | HOP-62 NSCLC 98.3% | NCI-H460 lung 112% | HOP-92 NSCLC 106% | NCI-H522 lung 96.9% | A549/ATCC NSCLC 97.8% | 786-0 renal 102% | COLO 205 colon 122% | DU-145 prostate 122% | K-562 leukemia 97.2% | MALME-3M melanoma 103% | MDA-MB-231 breast 109% | SF-268 CNS 119% | SF-295 CNS 97.1% | SF-539 CNS 109% | UACC-257 melanoma 105% | M14 melanoma 108%

C[CH2][Hg][S]c1ccccc1C(=O)O
active: NCI-H226 lung -53.4% | NCI-H522 lung -77.2% | 786-0 renal 1.68% | COLO 205 colon -100% | DU-145 prostate -28.6% | K-562 leukemia -4.39% | MALME-3M melanoma -96.4% | MDA-MB-231 breast -5.17% | RXF 393 renal -96.8% | SF-268 CNS -18.6% | UACC-257 melanoma -98.5% | M14 melanoma -67.1%
inactive: NCI-H23 lung 11.3% | NCI-H322M lung 66.2% | HOP-62 NSCLC 47.2% | NCI-H460 lung 36% | A549/ATCC NSCLC 35% | SF-295 CNS 97.2%

C/C(=C\c1ccc(Cl)c(Cl)c1)[N+](=O)[O-]
0.843% (active) and 78.6% (inactive): K-562 leukemia
-26.3% (active) and 101% (inactive): MDA-MB-231 breast
-57.9% (active) and 101% (inactive): COLO 205 colon
active: UACC-257 melanoma -88.8%
-86.8% (active) and 95% (inactive): M14 melanoma
8.46% (active) and 104% (inactive): DU-145 prostate
-55.4% (active) and 105% (inactive): MALME-3M melanoma
-87.3% (active) and 82.6% (inactive): NCI-H522 lung
inactive: NCI-H23 lung 44.6% and 94.8% | NCI-H322M lung 94.6% and 100% | HOP-62 NSCLC 86.9% | NCI-H460 lung 55.6% and 105% | A549/ATCC NSCLC 74.3% and 76.6% | 786-0 renal 45.8% and 94.9% | SF-295 CNS 94.5% | SF-539 CNS 96.3% and 100%
-91.7% (active) and 100% (inactive): RXF 393 renal
-29.8% (active) and 89.5% (inactive): HOP-92 NSCLC
-19.1% (active) and 102% (inactive): SF-268 CNS

O=S(=O)(F)c1ccc(Cl)cc1
inactive: NCI-H23 lung 100% | NCI-H322M lung 123% | HOP-62 NSCLC 106% | NCI-H460 lung 113% | HOP-92 NSCLC 86.8% | NCI-H522 lung 101% | A549/ATCC NSCLC 98.3% | 786-0 renal 107% | COLO 205 colon 107% | DU-145 prostate 130% | K-562 leukemia 112% | MALME-3M melanoma 123% | MDA-MB-231 breast 115% | RXF 393 renal 112% | SF-268 CNS 97.6% | SF-295 CNS 114% | SF-539 CNS 99.7% | UACC-257 melanoma 99.1% | M14 melanoma 104%

— PubChem BioAssay (NCI)
